HT1080NT lethal: qHTS for induction of synthetic lethality in tumor cells producing 2HG: qHTS for the HT-1080-NT fibrosarcoma cell line | HT-1080-NT fibrosarcoma viability, CellTiter-Glo ATP luminescence, 48 h | Potency, µM (series often up to 46.1 µM), inactives show at the top dose activity, negative = less viability, actives largely listed as cytotoxic | hit rate 1.6% among 360,000;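 note: NT is the 2HG producing partner of a matched IDH1 knockdown line; 0% = DMSO-treated cells and -100% = media-only wells without cells; nearly all actives have a fitted effect of over 55% in size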
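Toxicity toward the 2HG-producing NT line was scored as %Activity, normalised to DMSO and no-cell wells, from CellTiter-Glo luminescence after 48 hours' treatment.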
MCF10A rerep: A quantitative high throughput screen for small molecules that induce DNA re-replication in MCF 10a normal breast cells. MCF 10A DNA re-replication, Hoechst nuclear intensity, 48 h. Potency, µM (highest dose often 46.1 µM), for inactives: at the highest dose activity, positive = re-replication, hits mostly activators. hit rate 2.9% among 350,000; note: % of control where 0% means no effect; nearly all actives have a fitted effect of over 50% in size
KB-3-1 tox: qHTS assay for MDR1-selective chemotherapeutics: Primary screen using the parental adenocarcinoma cell KB-3-1; KB-3-1 viability, CellTiter-Glo ATP luminescence, 72 h; Potency, µM (highest dose often 46.1 µM), actives largely listed as cytotoxic; hit rate 1.4% among 400,000; note: % is set by controls: 0 for no effect and ±100 for the full control effect; nearly all actives have a fitted effect of over 60% in size
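KB-3-1 cells, DMEM (no phenol red) + 10% FBS; compound by pin transfer, 72 h, 37 °C. Readout: CellTiter-Glo luminescence after 10 min. Data normalized, curve-fitted.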
KB-V1 cytotox: qHTS assay for MDR1-selective chemotherapeutics: Primary screen using the drug-selected MDR subline cells KB-V1; hit rate 3.4% among 400,000; Potency, µM (highest dose often 46.1 µM), most hits filed as cytotoxic; AID 1347076, 2019; KB-V1 MDR cells viability, CellTiter-Glo, 72 h; note: % is set by controls: 0 for no effect and ±100 for the full control effect; nearly all actives have a fitted effect of over 60% in size
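Drug-selected KB-V1 cells, grown in DMEM lacking phenol red with 10% FBS, receive compound titrations; after three days at 37 degrees C, surviving cell ATP is quantified by CellTiter-Glo luminescence and responses normalized and curve-fitted.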
HT1080 IDH1KD tx: qHTS for induction of synthetic lethality in tumor cells producing 2HG: qHTS for the HT-1080-IDH1KD cell line. HT-1080 IDH1 knockdown viability, ATP luminescence, 48 h. Potency, µM (highest dose often 46.1 µM), inactives show at the top dose activity, negative = toxicity, hits mostly cytotoxic. hit rate 2% among 360,000. AID 686971, 2013;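 note: 0% = DMSO wells and -100% = cell-free medium wells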
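IDH1KD HT-1080 cells, 750/well, RPMI + 5% FBS; compound pinned after 2 h settling; 48 h, 37 °C; CellTiter-Glo luminescence; % activity normalised to DMSO and no-cell wells; curves fitted, classed by r2 and efficacy.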
SW480 rereplic: A quantitative high throughput screen for small molecules that induce DNA re-replication in SW480 colon adenocarcinoma cells | Potency, µM (series often up to 46.1 µM), inactives show at the top dose re-replication activation, most hits filed as activators | SW480 DNA re-replication, Hoechst DNA content imaging, 48 h | AID 624297, 2012 | hit rate 1.8% among 340,000; note: % of control where 0% means no effect; nearly all actives have a fitted effect of over 55% in size
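DNA re-replication was detected as more nuclei of elevated Hoechst intensity after 48 hr exposure to compound (23 nL pinned per well of 250 cells).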
* hit, by the source's call; i = inactive; ? = inconclusive; . = no result shown; [ ] = dose if it differs, or a comment. In the library only some 7.9% were active in any assay of this set; here they are far more common. Calls come from the whole dose curve; as a rule, active = well fitted curve in the direction sought with a large enough effect; inconclusive = small, poorly fitted or top-dose-only effect, or another doubt; inactive = no such curve, though single readings can be large; an effect the other way counts as inactive or inconclusive. Potency is the fitted concentration of half-maximal effect.

SMILES	HT1080NT lethal	MCF10A rerep	KB-3-1 tox	KB-V1 cytotox	HT1080 IDH1KD tx	SW480 rereplic
COc1ccc(C2CC(c3ccccc3OC(C)=O)=NN2C(C)=O)cc1 (centres undefined)	3%	9%	?	?	-9%	16µM*
OC(CNCCc1ccc(C(F)(F)F)cc1)COc1cccc2ccccc12 (centres undefined)	-27%	21µM*	i	?	-11%	16µM*
COC(=O)c1cc(NC(=O)CN(c2ccccc2OC)S(=O)(=O)c2ccccc2)ccc1Cl	-25%	29%	i	i	-16%	-2%[9.22 µM]
S=C(NCc1ccc2[nH]c3c(c2c1)CCCC3)Nc1ccccc1Cl	-9%	3.7µM*	?	?	-14%	5%
N=C1C(c2nc3ccccc3s2)=C(O)CN1Cc1ccccc1	?	5.2µM*	4.1µM*	?	?	?
COc1ccc(NC(=O)[C@H]2O[C@@H]3OC(C)(C)O[C@@H]3[C@H]3OC(C)(C)O[C@H]32)c(OC)c1	.	.	i	i	.	.
Cc1ccc(NC(=O)N2CCN(c3cc(-c4noc(C)n4)ccc3C)CC2)c(F)c1	.	.	i	i	.	.
COc1ccc2nc3n(c(=O)c2c1)-c1ncccc1C(=O)NC3Cc1ccccc1 (centres undefined)	2%	.	i	i	2%	.
CCNC(=O)c1cc2c(c(-c3cccc(-c4cccc(C(=O)N(C)C)c4)c3)n1)[C@@H](CCO)N(S(=O)C(C)(C)C)C2 (some centres undefined)	7%	.	i	i	5%	.
CCN(CC)c1ccc(CNc2nc3ccccc3n2CCN2CCCCC2)cc1	16µM*	13%	?	?	?	?
O=C(Nc1ccc(F)cc1)[C@H](CSCc1ccccc1)N1Cc2ccccc2C1=O	.	.	i	i	.	.
C[C@H](CO)N1C[C@H](C)[C@@H](CN(C)S(=O)(=O)c2ccc(-n3cccn3)cc2)OCc2cnnn2CCCC1=O	1%	.	?	i	2%	.
Cc1ccc(NC(=O)CSc2c3c(nc4ccccc24)CCCC3)cc1F	.	.	i	i	.	.
COc1ccc(CN(C(=O)c2ccc(OCC(C)C)cc2)C2CCS(=O)(=O)C2)cc1 (centres undefined)	.	.	i	i	.	.
CC(=O)Nc1cccc(C(=O)/C=C/c2ccc(F)cc2)c1	4%	9.2µM*	i	?	12µM*	?
CCCCC(=O)NC(c1ccc(C(C)C)cc1)c1ccc2cccnc2c1O (centres undefined)	?	18µM*	?	i	?	?
CC(C)(C)OC(=O)N[C@@H](Cc1c[nH]c2ccccc12)c1nnc(SCC(N)=O)o1	10%	2%	i	i	3%	-14%
Cc1cc(N2CCN(Cc3cn(C)nc3-c3cccc(Cl)c3)CC2)cc(C)n1	15µM*	?	9.2µM*	?	16µM*	23µM*
COc1ccccc1NC(=O)CSC1=Nc2ccccc2N=C(c2ccc(F)cc2)C1	.	.	i	?	.	.
O=C(C[N+]1(CCO)CCOCC1)c1ccc2ccccc2c1	.	.	i	i	.	.
O=C(Nc1cccc(C(F)(F)F)c1)N(Cc1ccc(Cl)cc1)CC(O)C(F)(F)F (centres undefined)	16µM*	?	?	?	18µM*	29%
CCOC(=O)c1c(SCC(=O)Nc2nccs2)nc(C)c(C)c1C	8%	16µM*	.	.	-2%	28%
COc1cc2c(cc1OC)C(c1ccc(-c3cc(Cl)ccc3Cl)o1)=NCC2	-7%	?	?	5.2µM*	-7%	16µM*
CC1COCC(C)N1C1=C(Cl)C(=O)c2ccccc2C1=O (centres undefined)	-26%	?	?	?	18µM*	?
Cc1onc(-c2ccccc2Cl)c1C(=O)N1CCN(c2ccccc2)CC1	-3%	-18%	i	21µM*	-13%	19%
SMILES	HT1080NT lethal	MCF10A rerep	KB-3-1 tox	KB-V1 cytotox	HT1080 IDH1KD tx	SW480 rereplic
N#C/C(=C\c1cn(Cc2cccc(F)c2)c2ccccc12)C(=O)NCc1ccco1	-20%	13µM*	i	i	?	.
CC(=O)N1CC(C)Sc2ccc(S(=O)(=O)NCc3ccc(Cl)cc3)cc21 (centres undefined)	-10%	12%	23µM*	i	-9%	?
C/C=C/C(=O)N1c2ccc(C)cc2C(C)=CC1(C)C	-2%	9%	i	i	0%	3%
COc1cccc(CN2C(=O)c3ccccc3Sc3ccc(C(=O)N(C)Cc4ccccc4)cc32)c1	.	.	i	i	.	.
CCN(CC)c1cc(C)c2cc(NC(=O)c3ccc(F)cc3Cl)ccc2n1	.	.	?	i	.	.
COc1ccc(OC)c(S(=O)(=O)Nc2cccc3c(O)cccc23)c1	-2%	2%	i	i	-13%	1%
Cc1nn2c(-n3ccnc3)c3c(nc2c1-c1ccccc1)CCC3	-1%	-1%	i	?	1%	-4%
COc1cc(OC)c2c(-c3cccc(-c4ccc(OC)c(OC)c4)c3)cc(=O)oc2c1	?	1.3µM*	i	i	?	2.1µM*
CC(C)C(=O)NCCc1nc(-c2ccccc2Cl)no1	10%	-4%	i	i	-3%	-22%[9.22 µM]
CCC(C(=O)NC1CCCC1)n1c(C2CC2)nc2ccccc21 (centres undefined)	11%	.	i	?	1%	.
COc1ccccc1Cn1c(CCCO)nc2ccccc21	-6%	5%	i	?	0%[9.24 µM]	-3%
CC(C)C[C@H]1CN(CCCC[C@@H]2CNC(=O)C(=O)N2CC2CCCCC2)C(=O)C(=O)N1Cc1ccccc1	7%	.	i	?	0%	.
CCN(CC(=O)NCc1ccc(F)cc1)C(=O)CN1CCN(c2cc(Cl)ccc2C)CC1	-21%	?	i	?	-15%	2%
CC(=O)NC1=C(C#N)C(c2ccccc2)c2c(ccc3ccccc23)O1 (centres undefined)	?	1.8µM*	18µM*	6.5µM*	15µM*	?
CCOc1ccc(NC(=O)N(C2CCCC2)C2CCN(C(C)=O)CC2)cc1	-5%	-6%	i	i	1%	-17%

Source: PubChem (National Center for Advancing Translational Sciences (NCATS))
